Data as given in PubChem BioAssay (NCI).
Values joined by “and” are separate entries in the source; they are usually repeats but may differ in a detail not shown here. Equal values may be shown once. Compounds without any hit were thinned out: in the full panel of roughly 79,000, 15% have a hit. More than one record can exist for a structure, and the calls need not agree. Active and inactive are the calls of the source. Rule as the data show it: active = growth inhibition above about 70%; inactive = the rest.

What was measured:
[1] = NCI Yeast Anticancer Drug Screen. Data for the rad52 strain (AID 147);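 also: 0% = growth of vehicle-treated control cultures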; conditions: S. cerevisiae rad52 mutant growth inhibition, stronger effect = higher value
In short: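 DNA repair-defective yeast; compound exposure; growth scored against vehicle controls.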

[2] = NCI Yeast Anticancer Drug Screen. Data for the wt1 strain (AID 149);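 also: 0% = growth of vehicle-treated wt1 cultures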; conditions: S. cerevisiae wt1 strain (SPY 50644) growth inhibition, stronger effect = higher value
In short: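 Readout: yeast growth inhibition, normalised to vehicle controls, in the wt1 strain exposed to test compounds.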

[3] = NCI Yeast Anticancer Drug Screen. Data for the rad50EPP+ strain (AID 151);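 also: 0% = growth of vehicle-treated control cultures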; conditions: S. cerevisiae rad50 mutant strain, stronger effect = higher value
In short: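 rad50EPP+ yeast treated with test compounds. Readout: growth vs vehicle control.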

[4] = NCI Yeast Anticancer Drug Screen. Data for the mgt1 strain (AID 153); conditions: S. cerevisiae mgt1 mutant growth inhibition, stronger effect = higher value
In short: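 Growth inhibition relative to vehicle controls was scored for the mgt1 yeast strain after compound exposure.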

[5] = NCI Yeast Anticancer Drug Screen. Data for the rad50 strain (AID 155);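 also: 0% = growth of vehicle-only cultures of the same strain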; conditions: S. cerevisiae rad50 strain growth inhibition, stronger effect = higher value
In short: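 Compounds were tested on a yeast strain with an engineered DNA damage repair alteration; the reported value is growth inhibition normalised to vehicle treatment.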

[6] = NCI Yeast Anticancer Drug Screen. Data for the mec2-1 strain (AID 157); conditions: S. cerevisiae mec2-1 strain, stronger effect = higher value
In short: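 Growth inhibition is read against vehicle-treated controls after compound exposure of the mec2-1 yeast strain, which is defective in DNA damage repair or cell cycle control.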

[7] = NCI Yeast Anticancer Drug Screen. Data for the rad14 strain (AID 159);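 also: 0% = growth of vehicle-treated control cultures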; conditions: S. cerevisiae rad14 strain growth inhibition, stronger effect = higher value
In short: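 Compound-treated yeast with a defined DNA-repair lesion; growth inhibition normalised to vehicle-treated cultures.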

[8] = NCI Yeast Anticancer Drug Screen. Data for the sgs1 mgt1 strain (AID 161);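 also: 0% = growth of cultures given vehicle only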; conditions: S. cerevisiae sgs1 mgt1 strain, stronger effect = higher value
In short: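 Growth of a repair-deficient yeast mutant was monitored after compound treatment and expressed as inhibition relative to vehicle-treated cultures.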

[9] = NCI Yeast Anticancer Drug Screen. Data for the cln2 rad14 strain (AID 165);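 also: 0% = growth equal to vehicle treated cultures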; conditions: S. cerevisiae cln2 rad14 strain, stronger effect = higher value
In short: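 Growth inhibition, relative to vehicle-treated controls, is the read-out. The test organism is a yeast strain with defined genetic alterations, cln2 rad14.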

[10] = NCI Yeast Anticancer Drug Screen. Data for the bub3 strain (AID 167); conditions: S. cerevisiae bub3 mutant strain, stronger effect = higher value
In short: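 Growth of a checkpoint-deficient yeast mutant is measured after compound exposure. Values represent inhibition relative to vehicle.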

[11] = NCI Yeast Anticancer Drug Screen. Data for the wt2 strain (AID 169);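 also: 0% = growth of vehicle-treated yeast cultures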; conditions: S. cerevisiae wt2 strain growth inhibition, stronger effect = higher value
In short: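 Compound exposure of yeast; growth compared with vehicle controls; inhibition reported.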

[12] = NCI Yeast Anticancer Drug Screen. Data for the mlh1 strain (AID 171);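 also: 0% = growth of vehicle-treated control cultures of the same strain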; conditions: S. cerevisiae mlh1 strain growth inhibition, stronger effect = higher value
In short: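 Compounds are applied to a genetically altered yeast strain, and its growth is compared with that of vehicle-treated cultures to give percent inhibition.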

[13] = NCI Yeast Anticancer Drug Screen. Data for the mlh1 rad18 strain (AID 175); conditions: S. cerevisiae mlh1 rad18 strain growth inhibition, stronger effect = higher value
In short: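 Cells of a genetically altered yeast strain, deficient in DNA damage repair, were treated with compound. Their growth was then compared with that of vehicle-treated cultures to give inhibition.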

[14] = NCI Yeast Anticancer Drug Screen. Data for the rad18 strain (AID 177); conditions: S. cerevisiae rad18 mutant growth inhibition, stronger effect = higher value
In short: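 Compounds are applied to a repair-deficient yeast strain, and growth is compared with that of vehicle-treated cultures to give percent inhibition.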

[15] = at 5.0 µM (retest, dose inferred, filed as 0.5)
[16] = at 50.0 µM (retest, dose inferred, filed as 5.0)

Compound: Cc1cc(-c2cc(C)c(O)c(C(C)(C)C)c2)cc(C(C)(C)C)c1O
- growth inhibition ([1]; at 1.2 µM): -37% (inactive)
- growth inhibition ([1]; at 3.7 µM): -34% (inactive)
- growth inhibition ([1]; at 11.0 µM): -17% (inactive)
- growth inhibition ([1]; at 33.0 µM): 48% (inactive)
- growth inhibition ([1]; at 100.0 µM): 75% (active)
- growth inhibition ([2]; at 1.2 µM): -52% (inactive)
- growth inhibition ([2]; at 3.7 µM): -49% (inactive)
- growth inhibition ([2]; at 11.0 µM): -44% (inactive)
- growth inhibition ([2]; at 33.0 µM): 6% (inactive)
- growth inhibition ([2]; at 100.0 µM): 70% (active)
- growth inhibition ([3]; at 1.2 µM): -35% (inactive)
- growth inhibition ([3]; at 3.7 µM): -31% (inactive)
- growth inhibition ([3]; at 11.0 µM): -29% (inactive)
- growth inhibition ([3]; at 33.0 µM): -25% (inactive)
- growth inhibition ([3]; at 100.0 µM): -4% (inactive)
- growth inhibition ([4]; at 1.2 µM): -49% (inactive)
- growth inhibition ([4]; at 3.7 µM): -51% (inactive)
- growth inhibition ([4]; at 11.0 µM): -49% (inactive)
- growth inhibition ([4]; at 33.0 µM): -16% (inactive)
- growth inhibition ([4]; at 100.0 µM): 57% (inactive)
- growth inhibition ([5]; at 1.2 µM): -2% (inactive)
- growth inhibition ([5]; at 3.7 µM): -4% (inactive)
- growth inhibition [5, 15]: 43% (inactive) and 15% (inactive)
- growth inhibition ([5]; at 11.0 µM): 11% (inactive)
- growth inhibition ([5]; at 33.0 µM): 52% (inactive)
- growth inhibition [5, 16]: 98% (active) and 74% (active)
- growth inhibition ([5]; at 50.0 µM): 70.5% (active) and 77.3% (active)
- growth inhibition ([5]; at 100.0 µM): 72% (active)
- growth inhibition ([6]; at 1.2 µM): -30% (inactive)
- growth inhibition ([6]; at 3.7 µM): -23% (inactive)
- growth inhibition [6, 15]: 51% (inactive) and -6% (inactive)
- growth inhibition ([6]; at 11.0 µM): -10% (inactive)
- growth inhibition ([6]; at 33.0 µM): -2% (inactive)
- growth inhibition [6, 16]: 98% (active) and 91% (active)
- growth inhibition ([6]; at 50.0 µM): 65.3% (inactive) and 61.5% (inactive)
- growth inhibition ([6]; at 100.0 µM): 55% (inactive)
- growth inhibition ([7]; at 1.2 µM): -16% (inactive)
- growth inhibition ([7]; at 3.7 µM): -10% (inactive)
- growth inhibition ([7]; at 11.0 µM): -23% (inactive)
- growth inhibition ([7]; at 33.0 µM): 25% (inactive)
- growth inhibition ([7]; at 100.0 µM): 72% (active)
- growth inhibition [8, 15]: 10% (inactive) and 18% (inactive)
- growth inhibition [8, 16]: 45% (inactive) and 90% (active)
- growth inhibition ([8]; at 50.0 µM): 66.3% (inactive) and 80.8% (active)
- growth inhibition [9, 15]: 52% (inactive) and -17% (inactive)
- growth inhibition [9, 16]: 81% (active) and 91% (active)
- growth inhibition ([9]; at 50.0 µM): 77.8% (active) and 65.8% (inactive)
- growth inhibition ([10]; at 1.2 µM): -6% (inactive)
- growth inhibition ([10]; at 3.7 µM): 5% (inactive)
- growth inhibition [10, 15]: 43% (inactive) and 5% (inactive)
- growth inhibition ([10]; at 11.0 µM): 24% (inactive)
- growth inhibition ([10]; at 33.0 µM): 40% (inactive)
- growth inhibition [10, 16]: 52% (inactive) and 93% (active)
- growth inhibition ([10]; at 50.0 µM): 70.2% (active) and 37.4% (inactive)
- growth inhibition ([10]; at 100.0 µM): 65% (inactive)
- growth inhibition ([11]; at 1.2 µM): -32% (inactive)
- growth inhibition ([11]; at 3.7 µM): -18% (inactive)
- growth inhibition ([11]; at 11.0 µM): -17% (inactive)
- growth inhibition ([11]; at 33.0 µM): 4% (inactive)
- growth inhibition ([11]; at 100.0 µM): 66% (inactive)
- growth inhibition ([12]; at 1.2 µM): -44% (inactive)
- growth inhibition ([12]; at 3.7 µM): -31% (inactive)
- growth inhibition ([12]; at 11.0 µM): -28% (inactive)
- growth inhibition ([12]; at 33.0 µM): 9% (inactive)
- growth inhibition ([12]; at 100.0 µM): 65% (inactive)
- growth inhibition [13, 15]: 46% (inactive) and 3% (inactive)
- growth inhibition [13, 16]: 99% (active) and 92% (active)
- growth inhibition ([13]; at 50.0 µM): 70.5% (active) and 84.8% (active)
- growth inhibition ([14]; at 1.2 µM): -42% (inactive)
- growth inhibition ([14]; at 3.7 µM): -36% (inactive)
- growth inhibition ([14]; at 11.0 µM): -26% (inactive)
- growth inhibition ([14]; at 33.0 µM): 29% (inactive)
- growth inhibition ([14]; at 100.0 µM): 74% (active)

Compound: CC(C)(C)c1ccc(NS(=O)(=O)c2ccc(N)cc2)cc1
- growth inhibition ([1]; at 1.2 µM): -1% (inactive)
- growth inhibition ([1]; at 3.7 µM): -1% (inactive)
- growth inhibition ([1]; at 11.0 µM): 1% (inactive)
- growth inhibition ([1]; at 33.0 µM): 6% (inactive)
- growth inhibition ([1]; at 100.0 µM): 46% (inactive)
- growth inhibition ([2]; at 1.2 µM): 1% (inactive)
- growth inhibition ([2]; at 3.7 µM): 2% (inactive)
- growth inhibition ([2]; at 11.0 µM): 3% (inactive)
- growth inhibition ([2]; at 33.0 µM): 3% (inactive)
- growth inhibition ([2]; at 100.0 µM): 12% (inactive)
- growth inhibition ([3]; at 1.2 µM): 4% (inactive)
- growth inhibition ([3]; at 3.7 µM): 8% (inactive)
- growth inhibition ([3]; at 11.0 µM): 10% (inactive)
- growth inhibition ([3]; at 33.0 µM): 11% (inactive)
- growth inhibition ([3]; at 100.0 µM): 14% (inactive)
- growth inhibition ([4]; at 1.2 µM): 0% (inactive)
- growth inhibition ([4]; at 3.7 µM): -1% (inactive)
- growth inhibition ([4]; at 11.0 µM): 1% (inactive)
- growth inhibition ([4]; at 33.0 µM): 2% (inactive)
- growth inhibition ([4]; at 100.0 µM): 28% (inactive)
- growth inhibition ([5]; at 1.2 µM): 4% (inactive)
- growth inhibition ([5]; at 3.7 µM): 3% (inactive)
- growth inhibition [5, 15]: 0% (inactive)
- growth inhibition ([5]; at 11.0 µM): 14% (inactive)
- growth inhibition ([5]; at 33.0 µM): 9% (inactive)
- growth inhibition [5, 16]: -22% (inactive)
- growth inhibition ([5]; at 50.0 µM): 98.3% (active)
- growth inhibition ([5]; at 100.0 µM): 37% (inactive)
- growth inhibition ([6]; at 1.2 µM): 4% (inactive)
- growth inhibition ([6]; at 3.7 µM): 4% (inactive)
- growth inhibition [6, 15]: 6% (inactive)
- growth inhibition ([6]; at 11.0 µM): 6% (inactive)
- growth inhibition ([6]; at 33.0 µM): 7% (inactive)
- growth inhibition [6, 16]: -5% (inactive)
- growth inhibition ([6]; at 50.0 µM): 94.3% (active)
- growth inhibition ([6]; at 100.0 µM): 38% (inactive)
- growth inhibition ([7]; at 1.2 µM): 1% (inactive)
- growth inhibition ([7]; at 3.7 µM): -1% (inactive)
- growth inhibition ([7]; at 11.0 µM): 1% (inactive)
- growth inhibition ([7]; at 33.0 µM): 2% (inactive)
- growth inhibition ([7]; at 100.0 µM): 40% (inactive)
- growth inhibition [8, 15]: 0% (inactive)
- growth inhibition [8, 16]: -16% (inactive)
- growth inhibition ([8]; at 50.0 µM): 96.3% (active)
- growth inhibition [9, 15]: 34% (inactive)
- growth inhibition [9, 16]: -111% (inactive)
- growth inhibition ([9]; at 50.0 µM): 98.4% (active)
- growth inhibition ([10]; at 1.2 µM): 0% (inactive)
- growth inhibition ([10]; at 3.7 µM): 5% (inactive)
- growth inhibition [10, 15]: 28% (inactive)
- growth inhibition ([10]; at 11.0 µM): 9% (inactive)
- growth inhibition ([10]; at 33.0 µM): 18% (inactive)
- growth inhibition [10, 16]: -8% (inactive)
- growth inhibition ([10]; at 50.0 µM): 95.8% (active)
- growth inhibition ([10]; at 100.0 µM): 12% (inactive)
- growth inhibition ([11]; at 1.2 µM): 0% (inactive)
- growth inhibition ([11]; at 3.7 µM): 1% (inactive)
- growth inhibition ([11]; at 11.0 µM): 1% (inactive)
- growth inhibition ([11]; at 33.0 µM): 4% (inactive)
- growth inhibition ([11]; at 100.0 µM): 41% (inactive)
- growth inhibition ([12]; at 1.2 µM): 5% (inactive)
- growth inhibition ([12]; at 3.7 µM): 3% (inactive)
- growth inhibition ([12]; at 11.0 µM): 7% (inactive)
- growth inhibition ([12]; at 33.0 µM): -13% (inactive)
- growth inhibition ([12]; at 100.0 µM): 48% (inactive)
- growth inhibition [13, 15]: -5% (inactive)
- growth inhibition [13, 16]: -5% (inactive)
- growth inhibition ([13]; at 50.0 µM): 97.2% (active)
- growth inhibition ([14]; at 1.2 µM): 3% (inactive)
- growth inhibition ([14]; at 3.7 µM): 3% (inactive)
- growth inhibition ([14]; at 11.0 µM): 15% (inactive)
- growth inhibition ([14]; at 33.0 µM): 23% (inactive)
- growth inhibition ([14]; at 100.0 µM): 54% (inactive)
